# Data reported in PubChem BioAssay (NCATS).
# Results filed as inconclusive are left out. Calls of active or inactive are those of the source. The call rests on the fitted dose curve; in most records, active means well fitted inhibition curve with a large enough effect; inconclusive means small, poorly fitted or top-dose-only effect; inactive means flat fitted curve, though single readings scatter.
# Target: Calcium and integrin-binding protein 1 (Homo sapiens) (UniProt Q99828)
# Experiment: Primary qHTS for Identification of Calcium Integrin Binding Protein 1 (CIB1) Competitor (AID 1508620);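 further: GST tagged CIB1 binding a fluorescein labelled alphaIIb integrin peptide tracer; top concentration of the series differs between compounds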
# Conditions: CIB1-GST / FITC-alphaIIb peptide fluorescence polarization; series mostly up to 114 µM; activity change, negative = inhibition: at the top concentration
# Outline: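 Fluorescence polarization competition: CIB1-GST (1 uM final) preincubated with compound 15 min at room temperature, then FITC-labeled alphaIIb peptide (100 nM final) added for another 15 min. Polarization read at Ex 480/Em 540.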
# On the % scale 0 is the no-effect control and ±100 the full control effect.
# Chain of Calcium and integrin-binding protein 1 (Homo sapiens) (Q99828 whole entry, looked up): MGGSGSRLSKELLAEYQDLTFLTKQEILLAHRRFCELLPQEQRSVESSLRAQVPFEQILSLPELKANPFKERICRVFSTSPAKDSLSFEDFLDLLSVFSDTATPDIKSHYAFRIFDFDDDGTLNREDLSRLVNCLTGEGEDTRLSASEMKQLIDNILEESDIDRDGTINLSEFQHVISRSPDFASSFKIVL
row,Structure (SMILES),"activity change, negative = inhibition"
1,O=C(Nc1ccc(-c2nc3ccccc3[nH]2)cc1)c1ccncc1,2.59% (inactive)
2,COc1cc(NC(=O)C(OC(=O)CNC(=O)c2ccccc2)c2ccccc2)cc(C(F)(F)F)c1 (centres undefined),-2.04% (inactive)
3,COc1ccc(NC(=O)c2[nH]c(C)c(C(C)=O)c2C)cc1S(=O)(=O)Nc1cccc(C#N)c1,-5.17% (inactive)
4,CCOc1ccc(CCNC(=O)c2cc3c(s2)CCC3)cc1OCC,19.4% (inactive)
5,CCOc1ccccc1-c1nnc2n1N=C(c1ccc(OC)cc1)CS2,3.14% (inactive)
6,Cc1cc2c(s1)c1cnn(Cc3c(C)cc(F)cc3C)c(=O)c1n2C,4.52% (inactive)
7,CCOC(=O)c1ccc(-c2ccc3ncnc(NCc4csc(C)n4)c3c2)o1,-15.9% (inactive)
8,O=[S+]([O-])(c1ccc2c(c1)OCCO2)N1CCN([S+](=O)([O-])c2c(F)cc(F)cc2Br)CC1,4.34% (inactive)
9,CCOC(=O)c1ccoc1-c1ccc2ncnc(N(C)Cc3sccc3C)c2c1,2.54% (inactive)
10,Nc1cccc(S(=O)(=O)N2CCN(S(=O)(=O)c3c(F)cccc3F)CC2)c1,1.36% (inactive)
11,CC(C)(C)OC(=O)N1CCN(c2ncc(NCc3ccc(-c4ccc(C#N)cc4)o3)cn2)CC1,6.4% (inactive)
12,COc1cc(O)c(C(CC(=O)N2CCCC(c3nc4ccccc4o3)C2)c2ccc3c(c2)OCO3)c(OC)c1 (centres undefined),-7.29% [at 228 µM] (inactive)
13,Cc1csc(CNc2ncnc3ccc(-c4ccoc4)cc23)c1,-7.36% (inactive)
14,Fc1ccc(Nc2cc(-c3ccccc3)nc(-c3ccncc3)n2)cc1F,5.17% (inactive)
15,COc1ccc(C2N(Cc3ccccc3)C(=O)c3ccccc3N2C)cc1COc1ccc(NC(C)=O)cc1 (centres undefined),0.344% (inactive)
16,S=C(Nc1cc(Cl)ccn1)N1CCN(c2ccc(Cl)c(Cl)c2)CC1,-4.14% (inactive)
17,COc1cccc(NS(=O)(=O)c2ccc3c(c2)CCC(=O)N3)c1,2.95% (inactive)
18,CN1CCOc2cc(S(=O)(=O)N3CCN(S(=O)(=O)c4c(F)cccc4F)CC3)cnc21,5.26% (inactive)
19,N#Cc1no[n+]([O-])c1-c1ccccc1,-2.19% (inactive)
20,Fc1ccc(-c2nnc(CCCCSc3nnc(-c4cccc5ccccc45)o3)o2)cc1,3.92% (inactive)

row,Structure (SMILES),"activity change, negative = inhibition"
1,N#Cc1ccc(Nc2ncc(-c3cccc4ccccc34)o2)cc1,4.27% (inactive)
2,O=C1Cc2cc(S(=O)(=O)N3CCN(c4ccc(CO)cc4)CC3)ccc2N1,2.3% (inactive)
3,CC(=O)c1ccc(N2CCN(S(=O)(=O)c3ccc4c(c3)oc(=O)n4C)CC2)cc1,5.68% (inactive)
4,Fc1cc(F)cc(Nc2nc(Cl)nc(NC3CCCC3)n2)c1,1.62% (inactive)
5,CN1CCN(c2nnc(NC(=O)Nc3ccc(Cl)c(Cl)c3)s2)CC1,1.66% (inactive)
6,Cc1ccc(NS(=O)(=O)c2ccc3c(c2)n(C)c(=O)n3C)cc1C,-2.61% (inactive)
7,Cc1cc(C)nc(NC(=S)N2CCN(c3cccc([N+](=O)[O-])c3)CC2)c1,-21.9% (inactive)
8,Cc1cc(C)n2ncc(C(=O)Nc3ccc(C(F)(F)F)cc3)c2n1,1.99% (inactive)
9,COc1ccc(-c2nnc3n2N=C(c2ccc(OC)cc2OC)CS3)cc1,0.327% (inactive)
10,CC(Nc1ncnc2ccc(-c3ccc4c(c3)OCO4)cc12)c1ccco1 (centres undefined),-0.794% (inactive)
11,Cc1ccc(S(=O)(=O)Nc2ccccc2CNc2nc(-c3ccccc3)cs2)cc1,3.4% (inactive)
12,COc1ccc(NS(=O)(=O)c2ccc(C)cc2)cc1C(=O)Nc1nc(-c2ccccc2)cs1,-1.9% (inactive)
13,Cc1nnc(-c2cnn(C)c2N)n1CCCn1ccnc1,2.71% (inactive)
14,COc1ccc(-c2nnc3n2N=C(c2c(OC)cccc2OC)CS3)cc1,0.483% (inactive)
15,Cn1cc(P(=O)(c2ccccc2)c2ccccc2)c2ccccc21,-1.3% (inactive)
16,C#CCCC(=O)Nc1sc2c(c1-c1nc3ccccc3s1)CCNC2,7.8% (inactive)
17,COC(=O)c1ccccc1NC(=O)c1ccccc1OC(F)F,-0.0702% (inactive)
18,O=C1c2ccccc2C(=O)N1c1noc2ccccc12,3.67% (inactive)
19,O=S(=O)(Nc1ccc(C2CCNCC2)cc1)c1ccc(NCc2cccc(Cl)c2O)cc1,-24.7% (inactive)
